Test in all cases: PBM; 200 nM protein, PBS
Holding throughout (conditions): dsDNA, one strand shown

The target in assay [1] is T1, SIX6 (Homo sapiens, UniProt O95475 114-200, L167I).
T1 sequence: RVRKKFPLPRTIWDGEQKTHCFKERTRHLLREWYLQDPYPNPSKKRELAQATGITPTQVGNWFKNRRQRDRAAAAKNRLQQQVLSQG

Assay [2] deals with T2, SIX6 (Homo sapiens, UniProt O95475 114-200, L143V).
T2 sequence: T1 sequence with L30V, I54L

For assay [3], the target named is T3, SIX6 (Homo sapiens, UniProt O95475 114-200, H141N).
T3 sequence: T1 sequence with H28N, I54L

For assay [4], the target named is T4, SIX6 (Homo sapiens, UniProt O95475 114-200, T165P).
T4 sequence: T1 sequence with T52P, I54L

The target in assay [5] is T5, SIX6 (Homo sapiens, UniProt O95475 114-200, L167M).
T5 sequence: T1 sequence with I54M

The target of assay [6] is T6, SIX6 (Homo sapiens, UniProt O95475 114-200, L143M).
T6 sequence: T1 sequence with L30M, I54L

Assay [7] deals with T7, SIX6 (Homo sapiens, UniProt O95475 114-200, L143I).
T7 sequence: T1 sequence with L30I, I54L

Assay [8] deals with T8, SIX6 (Homo sapiens, UniProt O95475 114-200, T165G).
T8 sequence: T1 sequence with T52G, I54L

In assay [9] the target is T9, SIX6 (Homo sapiens, UniProt O95475 114-200, T139Q).
T9 sequence: T1 sequence with T26Q, I54L

The target of assay [10] is T10, SIX6 (Homo sapiens, UniProt O95475 114-200, T165A).
T10 sequence: T1 sequence with T52A, I54L

In assay [11] the target is T11, SIX6 (Homo sapiens, UniProt O95475 114-200, L167V).
T11 sequence: T1 sequence with I54V

Assay [12] deals with T12, SIX6 (Homo sapiens, UniProt O95475 114-200).
T12 sequence: T1 sequence with I54L

Assay [13] deals with T13, SIX6 (Homo sapiens, UniProt O95475 114-200, T165I).
T13 sequence: T1 sequence with T52I, I54L

In assay [14] the target is NKX3-2 (Homo sapiens, UniProt P78367 192-278, P234S).
Chain of NKX3-2 (Homo sapiens, UniProt P78367 192-278, P234S) (P78367 192-278 P234S): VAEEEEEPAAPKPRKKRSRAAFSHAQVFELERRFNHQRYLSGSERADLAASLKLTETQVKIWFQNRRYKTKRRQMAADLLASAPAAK
The target of assay [15] is NKX3-2 (Homo sapiens, UniProt P78367 192-278).
Chain of NKX3-2 (Homo sapiens, UniProt P78367 192-278) (P78367 192-278): as the sequence (P78367 192-278 P234S) above, with S43P counted along it

Experimental findings from publication PMC11006913 are described below.

Where a chain is given by its changes, count along the chain named.

On to GGATATCA, for which the binding signal with SIX6 [1] was 11.4 upbm affinity estimate (log intensity, higher = more binding, comparable within an allelic series); with SIX6 [2], 10.4 upbm affinity estimate (log intensity, higher = more binding, comparable within an allelic series); in the assay with SIX6 [3], 11.4 upbm affinity estimate (log intensity, higher = more binding, comparable within an allelic series); in the assay with SIX6 [4], 9.53 upbm affinity estimate (log intensity, higher = more binding, comparable within an allelic series); with SIX6 [5], 10.9 upbm affinity estimate (log intensity, higher = more binding, comparable within an allelic series); with SIX6 [6] it was 11.1 upbm affinity estimate (log intensity, higher = more binding, comparable within an allelic series). The binding signal with SIX6 [7] was 10.4 upbm affinity estimate (log intensity, higher = more binding, comparable within an allelic series); in the assay with SIX6 [8] it was 11.3 upbm affinity estimate (log intensity, higher = more binding, comparable within an allelic series); with SIX6 [9] it was 11.2 upbm affinity estimate (log intensity, higher = more binding, comparable within an allelic series); with SIX6 [10], 11.3 upbm affinity estimate (log intensity, higher = more binding, comparable within an allelic series); with SIX6 [11] it was 11.2 upbm affinity estimate (log intensity, higher = more binding, comparable within an allelic series); with SIX6 [12], 11.2 upbm affinity estimate (log intensity, higher = more binding, comparable within an allelic series). Also, in the assay with SIX6 [13], the binding signal was 11.2 upbm affinity estimate (log intensity, higher = more binding, comparable within an allelic series).
CTGGCGCC: the binding signal in the assay with SIX6 [1] is 8.88 upbm affinity estimate (log intensity, higher = more binding, comparable within an allelic series); with SIX6 [2], 8.96 upbm affinity estimate (log intensity, higher = more binding, comparable within an allelic series); with SIX6 [3], 8.82 upbm affinity estimate (log intensity, higher = more binding, comparable within an allelic series); in the assay with SIX6 [4], 9.1 upbm affinity estimate (log intensity, higher = more binding, comparable within an allelic series); with SIX6 [5], 8.85 upbm affinity estimate (log intensity, higher = more binding, comparable within an allelic series); with SIX6 [6] it was 8.93 upbm affinity estimate (log intensity, higher = more binding, comparable within an allelic series). Besides, the binding signal with SIX6 [7] was 8.9 upbm affinity estimate (log intensity, higher = more binding, comparable within an allelic series); with SIX6 [8], 8.9 upbm affinity estimate (log intensity, higher = more binding, comparable within an allelic series); in the assay with SIX6 [9], 8.85 upbm affinity estimate (log intensity, higher = more binding, comparable within an allelic series); with SIX6 [10], 8.87 upbm affinity estimate (log intensity, higher = more binding, comparable within an allelic series); in the assay with SIX6 [11] it was 8.8 upbm affinity estimate (log intensity, higher = more binding, comparable within an allelic series); in the assay with SIX6 [12], 8.82 upbm affinity estimate (log intensity, higher = more binding, comparable within an allelic series). Besides, the binding signal is 8.87 upbm affinity estimate (log intensity, higher = more binding, comparable within an allelic series) with SIX6 [13]; 10.6 upbm affinity estimate (log intensity, higher = more binding, comparable within an allelic series) with NKX3-2 [14]; 10.5 upbm affinity estimate (log intensity, higher = more binding, comparable within an allelic series) with NKX3-2 [15].
GCCGCGCA: the binding signal with SIX6 [1] is 8.96 upbm affinity estimate (log intensity, higher = more binding, comparable within an allelic series); with SIX6 [2], 8.97 upbm affinity estimate (log intensity, higher = more binding, comparable within an allelic series); in the assay with SIX6 [3] it was 8.91 upbm affinity estimate (log intensity, higher = more binding, comparable within an allelic series); with SIX6 [4], 8.97 upbm affinity estimate (log intensity, higher = more binding, comparable within an allelic series); in the assay with SIX6 [5] it was 8.9 upbm affinity estimate (log intensity, higher = more binding, comparable within an allelic series); in the assay with SIX6 [6] it was 8.97 upbm affinity estimate (log intensity, higher = more binding, comparable within an allelic series). For the same sequence, the binding signal with SIX6 [7] is 8.96 upbm affinity estimate (log intensity, higher = more binding, comparable within an allelic series); with SIX6 [8] it was 8.81 upbm affinity estimate (log intensity, higher = more binding, comparable within an allelic series); in the assay with SIX6 [9], 8.99 upbm affinity estimate (log intensity, higher = more binding, comparable within an allelic series); with SIX6 [10], 8.86 upbm affinity estimate (log intensity, higher = more binding, comparable within an allelic series); with SIX6 [11], 8.86 upbm affinity estimate (log intensity, higher = more binding, comparable within an allelic series); with SIX6 [12] it was 8.91 upbm affinity estimate (log intensity, higher = more binding, comparable within an allelic series). For the same sequence, in the assay with SIX6 [13], the binding signal was 8.89 upbm affinity estimate (log intensity, higher = more binding, comparable within an allelic series).
For AGATAGGG, the binding signal with SIX6 [1] was 10.1 upbm affinity estimate (log intensity, higher = more binding, comparable within an allelic series); with SIX6 [2], 9.56 upbm affinity estimate (log intensity, higher = more binding, comparable within an allelic series); in the assay with SIX6 [3], 10.1 upbm affinity estimate (log intensity, higher = more binding, comparable within an allelic series); with SIX6 [4], 9.33 upbm affinity estimate (log intensity, higher = more binding, comparable within an allelic series); with SIX6 [7], 9.71 upbm affinity estimate (log intensity, higher = more binding, comparable within an allelic series); with SIX6 [8] it was 10.3 upbm affinity estimate (log intensity, higher = more binding, comparable within an allelic series). For the same sequence, the binding signal was 10.4 upbm affinity estimate (log intensity, higher = more binding, comparable within an allelic series) with SIX6 [9]; 10.1 upbm affinity estimate (log intensity, higher = more binding, comparable within an allelic series) in the assay with SIX6 [10]; 10 upbm affinity estimate (log intensity, higher = more binding, comparable within an allelic series) in the assay with SIX6 [12].
For the sequence CGCGCTCC, the binding signal with SIX6 [1] is 8.99 upbm affinity estimate (log intensity, higher = more binding, comparable within an allelic series); in the assay with SIX6 [2], 8.9 upbm affinity estimate (log intensity, higher = more binding, comparable within an allelic series); in the assay with SIX6 [3], 8.83 upbm affinity estimate (log intensity, higher = more binding, comparable within an allelic series); in the assay with SIX6 [4], 9.01 upbm affinity estimate (log intensity, higher = more binding, comparable within an allelic series); in the assay with SIX6 [5], 8.97 upbm affinity estimate (log intensity, higher = more binding, comparable within an allelic series); with SIX6 [6], 9.06 upbm affinity estimate (log intensity, higher = more binding, comparable within an allelic series). Further, the binding signal with SIX6 [7] is 8.97 upbm affinity estimate (log intensity, higher = more binding, comparable within an allelic series); in the assay with SIX6 [8] it was 8.86 upbm affinity estimate (log intensity, higher = more binding, comparable within an allelic series); with SIX6 [9] it was 9.04 upbm affinity estimate (log intensity, higher = more binding, comparable within an allelic series); with SIX6 [10] it was 8.97 upbm affinity estimate (log intensity, higher = more binding, comparable within an allelic series); with SIX6 [11] it was 8.93 upbm affinity estimate (log intensity, higher = more binding, comparable within an allelic series); in the assay with SIX6 [12], 8.91 upbm affinity estimate (log intensity, higher = more binding, comparable within an allelic series). Also, the binding signal with SIX6 [13] is 8.89 upbm affinity estimate (log intensity, higher = more binding, comparable within an allelic series).
